The list is not random: actives were taken first. Their share in the collection is about 6.1%.
ATXN viability – Viability Counterscreen for Primary qHTS for Inhibitors of ATXN expression; S2 cells (HEK-293 line with an ATXN2-luciferase reporter) viability, CellTiter-Fluor protease fluorescence, 24 h; Potency, µM (top dose mostly 56.7 µM), usual class: cytotoxic; actives 0.49% (n = 400,000); AID 651635, 2014; note: nearly all actives have a fitted effect of over 40% in size
Gal4-VP16 FLuc – VP16 counterscreen qHTS for inhibitors of ROR gamma transcriptional activity; Drosophila S2 Gal4-VP16 UAS-luciferase, luminescence, 20 h; Potency, µM (top dose mostly 53.6 µM), usual class: inhibitors; actives 3.5% (n = 310,000); AID 2546, 2010;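 note: Gal4-VP16 expression switched on by copper sulfate through the metallothionein promoter; nearly all actives have a fitted effect of over 50% in size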
HepG2 viability – qHTS for Inhibitors of TGF-b: Cytotox Counterscreen. actives 0.76% (n = 410,000). AID 588856, 2011. Potency, µM (highest dose often 46.1 µM), usual class: cytotoxic. HepG2 CAGA-GFP viability, ATP luminescence, 18 h
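HepG2 CAGA-GFP cells (1000/well, DMEM with 1% FBS) received compound, then TGF-beta at 500 pg/mL final, and were incubated 18 hours at 37 degrees C. Viability was read by CellTiter-Glo luminescence. Media-only wells were set as complete cell-killing and DMSO as no toxicity.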
TGFb inhibitor – qHTS for Inhibitors of TGF-b | HepG2 CAGA-GFP TGF-b/SMAD3 reporter, GFP fluorescence, 18 h; TGF-beta stimulated, 500 pg/mL final | Potency, µM (top dose mostly 46.1 µM), actives largely listed as inhibitors | actives 1.2% (n = 410,000) | AID 588855, 2011; note: nearly all actives have a fitted effect of over 65% in size
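GFP signal (ex488/em500-530) from TGF-beta-stimulated HEPG2 CAGA-GFP cells, 500 pg/mL final, 18 h at 37 degrees C in DMEM plus 1% FBS, normalized to unstimulated and DMSO-stimulated controls.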
ATXN2 expr inh – Primary qHTS for Inhibitors of ATXN expression. HEK-293 ATXN2-luciferase reporter, luminescence, 24 h. Potency, µM (top dose mostly 57 µM), hits mostly inhibitors. actives 0.72% (n = 360,000). AID 1745845, 2022; note: nearly all actives have a fitted effect of over 55% in size
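qHTS (up to 57 uM final) was run with 24 h compound exposure of reporter cells at 37 °C. Each well was multiplexed: SteadyGlo luminescence measured ATXN2-luciferase expression after a fluorogenic Gly-Phe-AFC viability readout (25 uM final).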
RORgamma inh – qHTS for inhibitors of ROR gamma transcriptional activity; Drosophila S2 Gal4-RORgamma UAS-luciferase reporter, 20 h; Nuclear receptor ROR-gamma (Mus musculus), P51450; AID 2551, 2010; actives 5.4% (n = 310,000); Potency, µM (series often up to 53.6 µM), most hits filed as inhibitors; note: nearly all actives have a fitted effect of over 60% in size
Target sequence (P51450 whole entry, looked up, the tested form may be a part): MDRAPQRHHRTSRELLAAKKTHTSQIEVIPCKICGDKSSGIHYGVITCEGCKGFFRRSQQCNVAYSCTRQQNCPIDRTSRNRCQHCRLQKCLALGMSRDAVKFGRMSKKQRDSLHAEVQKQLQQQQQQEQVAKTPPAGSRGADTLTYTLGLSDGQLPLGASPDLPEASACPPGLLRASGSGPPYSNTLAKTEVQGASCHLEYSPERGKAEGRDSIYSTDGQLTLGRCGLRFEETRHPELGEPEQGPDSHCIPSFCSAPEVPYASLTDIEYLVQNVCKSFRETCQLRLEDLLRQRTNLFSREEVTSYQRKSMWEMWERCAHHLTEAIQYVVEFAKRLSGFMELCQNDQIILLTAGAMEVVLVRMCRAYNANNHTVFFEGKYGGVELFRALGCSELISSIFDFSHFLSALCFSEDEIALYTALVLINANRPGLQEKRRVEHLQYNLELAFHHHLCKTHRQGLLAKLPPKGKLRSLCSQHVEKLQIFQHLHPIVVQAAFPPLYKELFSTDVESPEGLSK
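Read-out: Photinus luciferase luminescence; inhibitors lower reporter signal. Insect Schneider cells with Gal4-ROR gamma fusion under metallothionein promoter, UAS reporter; 700 uM final copper sulfate induction, 20 hr, ambient temperature.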
Large screens that a line does not name were inactive. Calls come from the whole dose curve; as a rule, active = well fitted curve in the direction sought with a large enough effect; inconclusive = small, poorly fitted or top-dose-only effect, or another doubt; inactive = no such curve, though single readings can be large; an effect the other way counts as inactive or inconclusive.

CCCCc1ccc(/C=C2\C(=O)c3ccccc3C(O)=C2C(=O)OCC)cc1	RORgamma inh 10µM (no result: ATXN viability, HepG2 viability, TGFb inhibitor, ATXN2 expr inh)
Cc1ccc(NC(=S)Nc2cc(-c3ccccc3)[nH]n2)cc1Cl	ATXN viability inconclusive, Gal4-VP16 FLuc 2.2µM, RORgamma inh 0.79µM
Cc1c(CN(C)C)c2c(n1Cc1ccccc1)C(=O)c1ccc(Br)cc1-2	ATXN viability inconclusive, HepG2 viability 17.8µM, TGFb inhibitor inconclusive, ATXN2 expr inh inconclusive, RORgamma inh inconclusive
Cn1nnc(NC(=S)NC(=O)c2cccc3c(Cl)cccc23)n1	Gal4-VP16 FLuc 2.8µM, RORgamma inh 0.89µM
Cc1ccc2c(c1)N(C(=O)N1CCC(C(=O)NCc3cccs3)CC1)CC(C)O2 (centres undefined)	TGFb inhibitor inconclusive (no result: ATXN viability, Gal4-VP16 FLuc, ATXN2 expr inh, RORgamma inh)
CN(C)CCn1c2ccccc2c2nc3ccc([N+](=O)[O-])cc3cc21	Gal4-VP16 FLuc 11µM, TGFb inhibitor inconclusive, ATXN2 expr inh 3.2µM, RORgamma inh 7.9µM
CCOC(=O)c1c(C)oc2c1c(C=NCC1CCCO1)c(O)c1ccccc12 (centres undefined)	none
Cc1nc2ccccn2c1-c1csc(NCc2ccco2)n1	ATXN viability inconclusive, Gal4-VP16 FLuc inconclusive, RORgamma inh 11.2µM
CCc1ccc(C(=O)NC(=S)Nc2ccc(N3CCOCC3)cc2)cc1	ATXN viability inconclusive, Gal4-VP16 FLuc 18µM, RORgamma inh 5µM (no result: ATXN2 expr inh)
CCc1nc(N2CCN(C(C)=O)CC2)c2c3c(sc2n1)CC(C(C)(C)C)CC3 (centres undefined)	ATXN viability inconclusive, Gal4-VP16 FLuc inconclusive, RORgamma inh inconclusive (no result: ATXN2 expr inh)
O=C1CC(c2ccccc2)c2cc(O)ccc2O1 (centres undefined)	RORgamma inh 11µM
Cc1cccc(N2CCN(C3(c4ccccc4)C(=O)c4ccccc4C3=O)CC2C)c1 (centres undefined)	none (no result: Gal4-VP16 FLuc, RORgamma inh)
COc1ccc(C(C(=O)NC2CCCCC2)N(C(=O)CCl)c2ccc(OC)cc2)cc1 (centres undefined)	ATXN viability 4µM, Gal4-VP16 FLuc inconclusive, TGFb inhibitor inconclusive, ATXN2 expr inh 3.5µM, RORgamma inh inconclusive
COc1ccc(C(=O)Nc2cc(C)nn2-c2nc3ccccc3[nH]2)c(OC)c1	ATXN viability inconclusive, Gal4-VP16 FLuc 4µM, ATXN2 expr inh inconclusive, RORgamma inh 2.2µM
C[C@@H]1CC2C3CCC4=CC(=O)C=C[C@]4(C)[C@@]3(F)[C@@H](O)C[C@]2(C)[C@@]1(O)C(=O)COC(=O)c1cccc(S(=O)(=O)O)c1 (some centres undefined)	none (no result: ATXN viability, HepG2 viability, TGFb inhibitor, ATXN2 expr inh)
Cc1nn(-c2ccccc2)c2nc(C3CC3)cc(C(=O)Nc3ccc(F)cc3)c12	none (no result: Gal4-VP16 FLuc, RORgamma inh)
O=C1O[C@H]2[C@H](O)[C@@H]1OC(O)[C@H]2O (some centres undefined)	none (no result: Gal4-VP16 FLuc, HepG2 viability, TGFb inhibitor, ATXN2 expr inh, RORgamma inh)
C=Cc1ccc(Cn2c(C(=O)O)c(CNCCc3ccccc3)c3ccc(C)cc32)cc1	ATXN viability 22µM, TGFb inhibitor inconclusive, ATXN2 expr inh inconclusive (no result: Gal4-VP16 FLuc, RORgamma inh)
O=C(C[n+]1cccc(Br)c1)c1cc(Cl)ccc1Cl	none (no result: ATXN viability, Gal4-VP16 FLuc, ATXN2 expr inh, RORgamma inh)
COc1ccccc1C(=O)Nc1nnn(C)n1	none
COc1cccc(-c2ccnc(-n3ncc(C(=O)N(C)CCc4ccccn4)c3C)n2)c1	none (no result: Gal4-VP16 FLuc, HepG2 viability, TGFb inhibitor, ATXN2 expr inh, RORgamma inh)
O=C(/C=C/c1ccc(F)cc1)NC(=S)Nc1ccccc1C(=O)NC1CCCCC1	ATXN viability inconclusive, Gal4-VP16 FLuc 12.6µM, RORgamma inh inconclusive
COc1ccc(N2CCN(CCNC(=O)c3ccc4nc5ccccc5c(=O)n4c3)CC2)cc1	none
COc1ccc(Br)cc1CNC(=O)CN1C(=O)CSc2ccc(S(=O)(=O)N3CCOCC3)cc21	none (no result: ATXN viability, Gal4-VP16 FLuc, ATXN2 expr inh, RORgamma inh)

Screening results as filed in PubChem.
